According to PubChem BioAssay AID434936 (National Center for Advancing Translational Sciences (NCATS), 2010):
Inconclusive results are not listed. Values without a mark were called inactive. The source made the active and inactive calls. The call rests on the fitted dose curve; in most records, active means well fitted curve in either direction with a large enough effect; inconclusive means small, poorly fitted or top-dose-only effect; inactive means flat fitted curve, though single readings scatter.

Target: Neuropeptide S receptor (Homo sapiens) (UniProt Q6W5P4)
Sequence (Q6W5P4 whole entry, looked up): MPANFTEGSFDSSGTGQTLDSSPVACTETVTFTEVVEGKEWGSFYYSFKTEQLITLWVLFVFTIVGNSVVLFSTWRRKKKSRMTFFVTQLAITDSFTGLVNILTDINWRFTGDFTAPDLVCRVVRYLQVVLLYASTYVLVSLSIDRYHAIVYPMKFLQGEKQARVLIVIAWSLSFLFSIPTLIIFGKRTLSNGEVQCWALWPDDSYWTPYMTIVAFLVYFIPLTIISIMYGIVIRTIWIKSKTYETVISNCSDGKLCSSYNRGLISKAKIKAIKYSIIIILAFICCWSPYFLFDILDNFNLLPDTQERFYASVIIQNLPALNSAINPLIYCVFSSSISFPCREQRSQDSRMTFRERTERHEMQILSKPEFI
Assay: Confirmation Concentration-Response Assay for Antagonists of the Neuropeptide S Receptor: Robust Characterization of cAMP Signal Transduction
Settings: CHO-NPSR cells, NPS-stimulated cAMP TR-FRET; series mostly up to 50.7 µM; activity, negative = inhibition: at the top concentration
Description: NIH Chemical Genomics Center [NCGC] NIH Molecular Libraries Probe Production centers Network [MLPCN] MLPCN Grant: X01-DA026210-01 Assay Submitter (PI): Heilig, Markus Alexander NCGC Assay Overview: Neuropeptide S receptor (NPSR), previously known as GPR154, is a recently de-orphanized G protein coupled receptor. Its endogenous ligand is the 20 amino acids peptide Neuropeptide S (NPS). […] NPS and its receptor are found in various tissues. Specifically they are highly expressed in brain areas that have been implicated in modulation of arousal, stress and anxiety. Central administration of NPS in mice produces an unusual profile of activity by inducing wakefulness and arousal, while at the same time suppressing anxiety. Therefore, NPSR may represent a novel drug target for the treatment of sleep and anxiety disorders. To identify NPSR antagonists, we developed a cell-based cAMP assay. NPS can stimulate the production of cAMP in Chinese hamster ovary cells stably expressing NPS receptor. This change in intracellular cAMP level can be detected by a homogeneous LANCE cAMP assay based on the TR-FRET (time resolved fluorescence resonance energy transfer) between a europium-labeled cAMP tracer complex and a cAMP-specific antibody labeled with Alexa Fluor 647. The europium-labeled cAMP tracer complex is formed by the tight interaction between Biotin-cAMP (b-cAMP) and streptavidin labeled with Europium-W8044 chelate (Eu-SA). Light pulse at 320 nm excites the europium of the cAMP tracer and the energy emitted is transferred to the Alexa molecule bound to the cAMP antibody, generating a TR-FRET signal at 665 nm. Residual energy from the europium will produce a light at 620 nm. The native unlabeled cAMP from cell lysates competes with the europium-cAMP tracer for antibody binding and reversely reduces the emission signal of Alexa by interrupting FRET between the two labeled molecules. Both emission signals from the FRET donor (620 nm) and the acceptor (665 nm) can be detected by a plate reader in the TRF mode. Expression of result in fluorescence ratio (665 nm/620 nm) helps to normalize differences due to cell density and reagent dispensing. This assay was successfully optimized to a 1536-well plate format. Select compounds from the primary screen (AID 1461) were chosen for confirmation based on potency, efficacy, SAR, and activity across other assays in PubChem and at NCGC. Other compounds are analogs of active compounds from the primary screen. This particular assay uses a high density of sampling across concentration-response space to establish more confidence estimates of potency.
NCGC Assay Protocol Summary: A Chinese hamster ovary (CHO) cell line stably expressing the NPS receptor (CHO-NPSR) was obtained from Dr. Heilig lab at NIAAA and maintained in F-12 Kaighn's media (Invitrogen, Carlsbad, CA, 21127) supplemented with 10 % FBS, 100 units/ml penicillin, 100 ug/ml streptomycin and 250 ug/ml geneticin at 37C, 5% CO2 in a humidified atmosphere. Before the assay, aliquots of cells were frozen and stored at -135C. The assay was performed in 1536-well format. Data are reported for both the ratio of the two emission wavelengths, and also for the component 'donor' channel, Em2=620. […] IC50 values were determined from concentration-response data modeled with the standard Hill equation. NPS 1536-well assay protocol: (1) Fresh or frozen CHO-NPSR cells were suspended in F-12 Kaighn's media supplemented with 10 % FBS, 100 units/ml penicillin and 100 ug/ml streptomycin. Cells were plated at 4 ul/well (1200 cells) to white, tissue culture treated 1536-well plates, and then cultured at 37C, 5 % CO2 for 16 to 30 hours. (2) Add 23 nl/well of compound in DMSO solution. The final titration for each compound was between 0.6 nM and 46 uM. […]

Compound | Potency | activity, negative = inhibition [%]
COc1cccc(C2c3c(ncn(-c4ccccc4Br)c3=N)Oc3ccc4ccccc4c32)c1 (stereo unspecified) | 9.72 µM (active) | –
COc1cccc(C2C(C#N)=C(NC(=O)CCc3ccccc3)Oc3ccc4ccccc4c32)c1 (stereo unspecified) | – | 1.79
O=C(Cc1ccccc1)Nc1ncnc2c1C(c1ccccc1)c1c(ccc3ccccc13)O2 (stereo unspecified) | 2.74 µM (active) | –
COc1ccc(-n2cnc3c(c2=N)C(c2cccc(OC)c2)c2c(ccc4ccccc24)O3)cc1 (stereo unspecified) | 6.88 µM (active) | –
COc1ccc(C2c3c(nc(Cc4ccccc4)[nH]c3=O)Oc3ccc4ccccc4c32)cc1OC (stereo unspecified) | – | 5.64
N=c1c2c(ncn1-c1ccccc1)Oc1ccc3ccccc3c1C2c1ccc2c(c1)OCO2 (stereo unspecified) | 3.07 µM (active) | –
CCOC(=O)CCC(=O)Nc1ncnc2c1C(c1ccccc1)c1c(ccc3ccccc13)O2 (stereo unspecified) | 3.45 µM (active) | –
N=c1c2c(ncn1-c1ccccc1)Oc1ccc3ccccc3c1C2c1ccc2c(c1)CCO2 (stereo unspecified) | 2.18 µM (active) | –
COc1cccc(C2c3c(ncn(-c4ccccc4Cl)c3=N)Oc3ccc4ccccc4c32)c1 (stereo unspecified) | 8.67 µM (active) | –
COc1ccc(C2c3ccccc3Oc3ncn(CCN4CCOCC4)c(=N)c32)cc1OC (stereo unspecified) | 4.87 µM (active) | –
CCOC(=O)c1ccc(-n2cnc3c(c2=N)C(c2cccc(OC)c2)c2c(ccc4ccccc24)O3)cc1 (stereo unspecified) | 10.9 µM (active) | –
COc1cccc(C2c3c(ncn(-c4cccc(Cl)c4)c3=N)Oc3ccc4ccccc4c32)c1 (stereo unspecified) | 8.67 µM (active) | –
COc1ccccc1C1c2c(ncn(-c3ccccc3)c2=N)Oc2ccc3ccccc3c21 (stereo unspecified) | 4.34 µM (active) | –
COc1cccc(C2c3c(ncn(-c4cccc(C#N)c4)c3=N)Oc3ccc4ccccc4c32)c1 (stereo unspecified) | 13.7 µM (active) | –
COc1cccc(C2c3c(ncn(-c4ccc(F)cc4)c3=N)Oc3ccc4ccccc4c32)c1 (stereo unspecified) | 12.2 µM (active) | –
COc1cccc(C2c3c(ncn(-c4ccc5c(c4)OCO5)c3=N)Oc3ccc4ccccc4c32)c1 (stereo unspecified) | 4.34 µM (active) | –

Compound | Potency | activity, negative = inhibition [%]
COc1cccc(C2c3c(ncn(-c4cccc(F)c4)c3=N)Oc3ccc4ccccc4c32)c1 (stereo unspecified) | 3.87 µM (active) | –
N=c1c2c(ccn1Cc1ccccc1)Oc1ccc3ccccc3c1C2c1ccccc1 (stereo unspecified) | 2.18 µM (active) | –
COc1ccc(C2c3c(N)nc(CCc4ccccc4)nc3Oc3ccc4ccccc4c32)cc1OC (stereo unspecified) | 24.4 µM (active) | –
N=c1c2c(ccn1-c1ccccc1)Oc1ccc3ccccc3c1C2c1ccccc1 (stereo unspecified) | 1.09 µM (active) | –
COc1ccc(C2c3c(ncn(CCc4ccccc4)c3=N)Oc3ccc4ccccc4c32)cc1OC (stereo unspecified) | 27.4 µM (active) | –
COc1ccc(C2c3c(ncn(CCN4CCOCC4)c3=N)Oc3ccc4ccccc4c32)cc1OC (stereo unspecified) | 2.74 µM (active) | –
COc1cccc(C2c3c(ncn(-c4ccccc4C)c3=N)Oc3ccc4ccccc4c32)c1 (stereo unspecified) | 6.88 µM (active) | –
Cc1nc2ccccn2c1C(O)(c1ccccc1)c1ccccc1 | – | 12.1
N=c1c2c(ccn1CCCc1ccccc1)Oc1ccc3ccccc3c1C2c1ccccc1 (stereo unspecified) | 2.74 µM (active) | –
COc1cccc(C2c3c(ncn(-c4ccccc4)c3=N)Oc3ccc4ccccc4c32)c1OC (stereo unspecified) | 4.34 µM (active) | –
COc1cccc(C2c3c(ncn(-c4ccccc4SC)c3=N)Oc3ccc4ccccc4c32)c1 (stereo unspecified) | 4.87 µM (active) | –
COc1cccc(C2c3c(ncn(-c4ccccc4C(C)(C)C)c3=N)Oc3ccc4ccccc4c32)c1 (stereo unspecified) | 12.2 µM (active) | –
N=c1c2c(ccn1CCc1ccccc1)Oc1ccc3ccccc3c1C2c1ccccc1 (stereo unspecified) | 3.87 µM (active) | –
S=P(c1ccccc1)(c1ccccc1)c1c[n+](C/C=C/c2ccccc2)c2ccccn12 | 0.56 µM (active) | –
COc1ccc(C2c3c(nc(CCCc4ccccc4)[nH]c3=O)Oc3ccc4ccccc4c32)cc1OC (stereo unspecified) | – | 12.4
